# Source: PubChem BioAssay (NCATS)
# Inconclusive results are not listed. A call without a number means that no potency is given here. Active and inactive are the calls of the source. The call rests on the fitted dose curve; in most records, active means well fitted curve in the direction sought with a large enough effect; inconclusive means small, poorly fitted or top-dose-only effect, or another doubt; inactive means no such curve, though single readings can be large; an effect the other way counts as inactive or inconclusive.
# Test: MultiTox-Fluor Cytotoxicity Assay - LYMP1-002 - Live Cells (AID 955);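 further: cells exposed to compound for 16 hours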
# Conditions: LYMP1-002 lymphoblastoid live-cell protease fluorescence viability; series mostly up to 46.1 µM
# Outline: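 LYMP1-002 lymphoblastoid cells; 2500 cells/well; 16 hr compound exposure, 37 C; MultiTox-Fluor reagent 60 min RT; live-cell fluorescence Ex/Em=405/510; qHTS concentration-response, Hill-equation AC50; tetraoctylammonium bromide positive control.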
row,Structure (SMILES),outcome
1,NCCS(=O)(=O)O,inactive
2,COc1ccc(CCN(C)CCCC(C#N)(c2ccc(OC)c(OC)c2)C(C)C)cc1OC (configuration not stated),inactive
3,Cc1cn([C@H]2C=C[C@@H](CO)O2)c(=O)[nH]c1=O,inactive
4,Cc1cn([C@H]2C[C@H](N=[N+]=[N-])[C@@H](CO)O2)c(=O)[nH]c1=O,inactive

# Test: MultiTox-Fluor Cytotoxicity Assay - LYMP1-002 - Dead Cells (AID 960);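 further: cells exposed to compound for 16 h at 37 °C; nearly all actives have a fitted effect of over 60% in size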
# Conditions: LYMP1-002 lymphoblastoid cells, dead-cell protease fluorescence; series mostly up to 46.1 µM
# Outline: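 Readout: fluorescence at 485/520 from cell-impermeant bis-AAF-R110 cleaved by proteases leaking from damaged cells. LYMP1-002 lymphoblastoid line, 16 hr compound treatment at 37 C, concentration-response in qHTS format; Hill-equation AC50 values.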
row,Structure (SMILES),Potency
1,NCCS(=O)(=O)O,inactive
2,COc1ccc(CCN(C)CCCC(C#N)(c2ccc(OC)c(OC)c2)C(C)C)cc1OC (configuration not stated),inactive
3,Cc1cn([C@H]2C=C[C@@H](CO)O2)c(=O)[nH]c1=O,inactive
4,Cc1cn([C@H]2C[C@H](N=[N+]=[N-])[C@@H](CO)O2)c(=O)[nH]c1=O,inactive

# Test: MultiTox-Fluor Cytotoxicity Assay - LYMP1-003 - Dead Cells (AID 961);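 further: cells exposed to compound for 16 h at 37 °C; nearly all actives have a fitted effect of over 70% in size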
# Conditions: LYMP1-003 lymphoblastoid cells, dead-cell protease fluorescence; series mostly up to 92.2 µM
# Outline: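 Human lymphoblastoid LYMP1-003 cells (2500/well) were treated with compounds for 16 hr at 37 C in complete medium. Dead-cell protease release was read by bis-AAF-R110 fluorescence (Ex/Em 485/520). AC50 came from Hill fits, normalized to DMSO and 15 uM tetraoctylammonium bromide.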
row,Structure (SMILES),outcome
1,NCCS(=O)(=O)O,inactive
2,COc1ccc(CCN(C)CCCC(C#N)(c2ccc(OC)c(OC)c2)C(C)C)cc1OC (configuration not stated),inactive
3,Cc1cn([C@H]2C=C[C@@H](CO)O2)c(=O)[nH]c1=O,inactive
4,Cc1cn([C@H]2C[C@H](N=[N+]=[N-])[C@@H](CO)O2)c(=O)[nH]c1=O,inactive
